A selection: hits, their analogues and other compounds. The true share with any hit is near 2.5%.
KLF5 inh – KLF5 expression inhibitors, primary screen, DLD-1 cells, luminescence. DLD-1 KLF5 promoter-luciferase reporter. inhibition, % at 5 µM. hit rate 0.23% among 290,000;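 active = inhibition above a per-plate limit of that plate's mean compound inhibition plus 3 SD, cut at about 60% in these data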;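 note: 0% = DMSO wells and 100% = LY294002 at 200 µM; higher means less KLF5 promoter-driven luciferase light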
aSyn 5UTR inh – MLPCN primary screen, SNCA 5' untranslated region; alpha-synuclein 5'UTR reporter, inhibitor activity; inhibition, % (tested at 7.5 µM); hit rate 0.82% among 300,000; AID 1813, 2009; in the data active = inhibition above about 60%;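 note: H4 neuroglioblastoma cells stably carrying SNCA 5'UTR luciferase fusion; 0% = DMSO wells and 100% = positive control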
ANO1 block – TMEM16A chloride channel inhibitors, primary screen, cell-based, HTS; hit rate 1.2% among 310,000; HEK293 TMEM16A/YFP iodide influx fluorescence, ionomycin; AID 588511, 2011; normalized B-score (activity score, 25-100; higher = stronger inhibition) at 10 µM; Anoctamin-1 (Mus musculus), Q8BHY3;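 active = ratio plate-corrected score three or more library SD toward inhibition, starting fluorescence score within five deviations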;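 note: score derived from kinetic fluorescence span divided by baseline fluorescence per well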
Target sequence (Q8BHY3 whole entry, looked up): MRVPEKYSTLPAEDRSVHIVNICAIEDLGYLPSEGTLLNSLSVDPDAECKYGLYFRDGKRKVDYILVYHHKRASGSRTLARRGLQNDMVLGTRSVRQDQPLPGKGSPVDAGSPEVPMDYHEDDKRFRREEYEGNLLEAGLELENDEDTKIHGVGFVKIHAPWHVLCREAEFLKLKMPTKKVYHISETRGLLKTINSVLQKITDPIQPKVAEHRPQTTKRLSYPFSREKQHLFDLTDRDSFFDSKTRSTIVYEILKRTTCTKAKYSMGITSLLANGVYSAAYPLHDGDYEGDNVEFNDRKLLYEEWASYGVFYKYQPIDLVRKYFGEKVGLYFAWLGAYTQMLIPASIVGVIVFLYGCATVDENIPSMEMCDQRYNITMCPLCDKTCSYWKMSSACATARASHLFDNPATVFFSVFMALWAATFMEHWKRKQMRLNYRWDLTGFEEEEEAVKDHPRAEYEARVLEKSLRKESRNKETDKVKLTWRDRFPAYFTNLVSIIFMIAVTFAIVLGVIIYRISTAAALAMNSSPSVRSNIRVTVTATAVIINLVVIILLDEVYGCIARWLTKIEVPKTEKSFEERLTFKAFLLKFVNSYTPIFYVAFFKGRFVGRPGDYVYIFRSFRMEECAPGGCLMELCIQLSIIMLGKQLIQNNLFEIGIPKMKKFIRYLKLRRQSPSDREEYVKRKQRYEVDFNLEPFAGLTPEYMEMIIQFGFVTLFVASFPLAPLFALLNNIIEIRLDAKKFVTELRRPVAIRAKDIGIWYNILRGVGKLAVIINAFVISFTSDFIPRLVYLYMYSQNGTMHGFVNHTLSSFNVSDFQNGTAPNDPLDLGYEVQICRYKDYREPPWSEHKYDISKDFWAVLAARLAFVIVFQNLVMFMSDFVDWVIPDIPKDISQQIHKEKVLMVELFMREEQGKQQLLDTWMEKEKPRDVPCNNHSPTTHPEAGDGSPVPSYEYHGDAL
697 NFkB inh – inhibitors of PMA/ionomycin-induced NF-kB reporter, 697 cells, primary screen, B-cell NF-kB inhibitor project, cell-based, luminescence, uHTS; AID 435022, 2010; 697 B-cell NF-kB luciferase reporter, 16 h; hit rate 0.33% among 330,000; inhibition, % at 4 µM; in the data active = inhibition above about 35%
ANO1 activ – TMEM16A chloride channel activators or potentiators, primary screen, cell-based, HTS; HEK293 TMEM16A/YFP-H148Q/I152L, iodide quench fluorescence; stronger effect = lower value; AID 623877, 2012; Anoctamin-1 (Mus musculus), Q8BHY3; B-score at 10 µM; hit rate 0.3% among 340,000;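 active = fluorescence-ratio B-score plate-corrected deviation score at least 3 library SD below zero, with starting fluorescence score within 5 deviations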;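 note: channel opened by trigger with iodide after compound preincubation; score built on the fluorescence ratio of max minus min over baseline; more negative score means more quench and so TMEM16A activation or potentiation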
Jurkat NFkB inh – inhibitors of induced NF-kB luciferase reporter, primary screen, TCR NF-kB activation inhibitor project, cell-based, luminescence, uHTS | Jurkat, PMA/ionomycin-induced NF-kB luciferase reporter | inhibition, % at 4 µM | AID 435003, 2010 | hit rate 0.53% among 330,000; in the data active = inhibition above about 50%
Starred values were filed as active, the others as inactive; i = inactive; / = not tested or not shown.

SMILES | KLF5 inh | aSyn 5UTR inh | ANO1 block | 697 NFkB inh | ANO1 activ | Jurkat NFkB inh
COc1ccc(CNC(=O)Cn2nc([N+](=O)[O-])cc2C)cc1 | -37.1 | -10.6 | i | 9.7 | i | -1.0
N#Cc1ccc(Oc2cccc3cccnc23)c([N+](=O)[O-])c1 | -20.4 | 14.2 | i | 12.5 | -5.76* | 12.6
COc1ccc(NC(=O)c2cc(-c3cccc(OC)c3)on2)cc1 | -11.1 | -50.6 | i | 11.3 | i | -3.1
Cc1ccc(S(=O)(=O)N2CCC(N3CCN(C)CC3)CC2)cc1Cl | -16.0 | 0.0 | i | -29.5 | i | -29.3
Cc1ccnc(NS(=O)(=O)c2ccc(NC(=O)COc3ccccc3)cc2)n1 | 8.7 | 68.4* | i | 6.0 | i | 2.4
COc1ccc(-c2nc3ncccc3n2O)cc1 | -17.1 | -39.4 | i | -20.7 | i | -39.9
O=C(CCc1c[nH]c2ccccc12)NCCc1ccc(O)cc1 | -2.2 | -4.3 | i | -5.4 | i | -19.8
Nc1nc(N)c2[nH]c(=S)[nH]c2n1 | / | / | / | / | i | /
CC(=O)N1CCc2cc(S(=O)(=O)Nc3cccc(C(F)(F)F)c3)ccc21 | -37.7 | 8.1 | 25* | -34.7 | i | 2.5
COC(=O)[C@@]12CCCCN1[C@H](c1ccc(SC3CCCCC3)cc1)[C@@H]1C(=O)N(C)C(=O)[C@@H]12 | / | 10.3 | i | 15.6 | -7.89* | 8.4
Cc1nn(-c2cccc(Cl)c2)c2nc(-c3ccncc3)cc(C(=O)N3CCOCC3)c12 | -10.8 | 7.6 | i | 22.9 | i | -18.1
COc1ccc2oc(=O)c(C(=O)Nc3cccc(C)c3)cc2c1 | -28.3 | -127.6 | i | -101.4 | i | -89.4
COc1cc(C(=O)Oc2ccccc2/C=N/NC(=O)c2ccc(C)c(Cl)c2)cc(OC)c1OC | -7.5 | 84.3* | i | -33.9 | i | 28.0
CCCCOC(=O)Cn1c(=O)n(CC(=O)OCCCC)c2ccccc21 | 2.1 | 1.0 | i | -4.6 | i | -2.0
CC(=O)OC[C@]12CC[C@H]3[C@@](C)(CC[C@H]4C(C)(C)CCC[C@]34C)[C@@H]1C[C@H](C1=CC(=O)O[C@@H]1OC(C)=O)O2 | / | / | / | -7.7 | / | 5.1
O=C(O)C1(Nc2ccc(Br)cc2)CCCC1 | / | / | / | / | i | /
COc1ccc(C(=O)c2no[n+]([O-])c2C(=O)c2ccc(OC)cc2)cc1 | -42.8 | -20.6 | i | -6.5 | i | 10.9
COc1ccccc1NS(=O)(=O)c1cccc(NC(=O)c2ccc3ccccc3n2)c1 | -27.9 | -32.9 | i | -45.5 | i | 15.3
NC(=S)N/N=C/c1c[nH]c2ccc(OCc3ccccc3)cc12 | -27.9 | 1.2 | 25* | -26.7 | i | -12.0
Cc1cccc(C)c1NC(=O)CN1CCN(C(=O)CNC(=O)c2ccc(N3CCCC3=O)cc2)CC1 | / | / | / | 11.8 | i | 2.8
CCOC(=O)C(Cc1ccc(NC(C)=O)cc1)N1C(=O)c2ccccc2C1=O (stereo unspecified) | / | / | / | -11.1 | i | 1.5
c1ccc(C(c2ccccc2)c2ccn[nH]2)cc1 | -15.2 | -40.7 | i | -8.7 | i | -36.1
CCOC(=O)C(C)On1c(-c2ccccc2)nc2ccc([N+](=O)[O-])cc21 (stereo unspecified) | -150.9 | -192.0 | i | -110.7 | i | -91.0
O=c1c(/C=N/OCc2ccc(Cl)cc2Cl)c[nH]n1-c1cccc(Cl)n1 | -3.3 | -1.3 | 25* | 1.1 | i | -7.3
Cc1nnsc1NC(=O)OCc1ccc(Cl)cc1Cl | 5.9 | -4.0 | i | -4.5 | i | -2.9
SMILES | KLF5 inh | aSyn 5UTR inh | ANO1 block | 697 NFkB inh | ANO1 activ | Jurkat NFkB inh
CC1CCC2(CC1)NC(=O)N(CC(=O)c1ccc(Cl)s1)C2=O (stereo unspecified) | -44.3 | -15.3 | i | -0.7 | i | -16.3
CC(=O)Nc1cccc(OCC(=O)Nc2sccc2C(N)=O)c1 | -39.9 | -81.7 | i | 4.9 | i | -35.3
CCN=C(NCC)SC1CC(=O)N(c2cccc(OCC)c2)C1=O (stereo unspecified) | -20.4 | 7.6 | i | 6.0 | -9.41* | 10.7
S=C(Nc1cc(Cl)cc(Cl)c1)NC1CCN(Cc2ccccc2)CC1 | -1.9 | 72.0* | i | 21.2 | i | 7.1
Cc1cccc(NS(=O)(=O)c2ccc(C3CCCCC3)cc2)c1 | 0.5 | -3.5 | 25* | -40.0 | i | 5.2
O=S(=O)(Nc1nc2ccccc2nc1Nc1ccc2c(c1)OCCO2)c1cccs1 | -10.8 | 3.6 | 25* | -24.5 | i | 4.0
CCCn1c(CN(C)Cc2ccccc2)nc2c1c(=O)n(C)c(=O)n2C | -8.2 | -6.7 | i | -43.8 | i | 15.0
O=C(COc1ccccc1)Nc1ccc(-c2nnc(-c3ccco3)o2)cc1 | -27.4 | -83.9 | i | -83.8 | i | -62.3
O=c1c2cc(Cl)ccc2nc(-c2ccc(Cl)c(Cl)c2)n1O | 3.4 | -15.7 | 100* | 4.1 | i | 15.1
COc1ccc2cc1Oc1ccc(cc1)C[C@H]1c3c(cc4c(c3Oc3cc5c(cc3OC)CCN(C)[C@@H]5C2)OCO4)CCN1C | / | 109.2* | i | -23.3 | i | 22.5
Clc1ccc(-c2noc(CSc3nnc(-c4ccncc4)n3-c3ccccc3)n2)cc1 | 2.4 | -9.2 | 100* | -24.6 | i | 32.0
COc1ccc2ccccc2c1/C=N/NC(=S)NCCN1CCOCC1 | -38.4 | -8.2 | i | -2.1 | -29.4* | -1.1
CCC(=O)NC(c1ccc(OC)cc1)c1cc(Cl)c2cccnc2c1O (stereo unspecified) | -5.1 | 80.7* | i | -23.5 | i | 14.5
CCCC1COC(Cn2cncn2)(c2ccc(C)cc2)O1 (stereo unspecified) | -5.3 | 11.3 | i | -5.0 | i | -32.2
Cc1ccc(S(=O)(=O)Nc2ccccc2-c2ccccc2NS(=O)(=O)c2ccc(C)cc2)cc1 | 13.3 | -3.7 | 100* | 10.9 | i | 8.7
Cc1cc(C)cc(OCC(=O)N2N=C(C(F)(F)F)CC2(O)C(C)(C)C)c1 (stereo unspecified) | -34.9 | 13.7 | 100* | -9.6 | i | -6.8
O=C1CC(c2cccnc2)c2cc3c(cc2N1)OCO3 (stereo unspecified) | 12.4 | 9.3 | i | -0.6 | i | 1.9
COc1ccc(-c2nnc(SCC(=O)Nc3c(Cl)cc(Cl)cc3C(=O)O)o2)cc1 | / | / | / | 11.4 | i | 20.4
CCOC(=O)c1c(CC(C)C)csc1NC(=O)C(C)C | 0.7 | 33.0 | 25* | -12.7 | i | -9.3
CCOC(=O)c1sc(NC(=O)CSc2nc(-c3ccco3)cc(C(F)(F)F)n2)c(C(=O)OCC)c1C | / | / | / | / | -7.66* | /
Cc1c(C(=O)NCc2ccccc2CN2CCCC2)oc2ccc(F)cc12 | / | / | / | -11.9 | i | -9.9
CC(/C=C1\SC(=S)N(CCCC(=O)Nc2ccc(C(=O)O)cc2)C1=O)=C\c1ccccc1 | 3.1 | 5.2 | i | 32.0 | i | -1.5
CC1CCC2(CC1)NC(=O)N(CC(=O)NC(=O)Nc1ccc3c(c1)OCCO3)C2=O (stereo unspecified) | -11.1 | -12.8 | i | 2.7 | i | -22.7

Source: PubChem BioAssay (several laboratories)
